Reference: the supplement of paper PMC11732987, “Enantioselective OTUD7B fragment discovery through chemoproteomics screening and high-throughput optimisation” (Communications Chemistry, 2025)

Columns and labels:
Assay in all cases: log2 ratio of Biotin-Ahx-Ub-VS probe labelling (fragment/DMSO); higher = less target engagement (more negative = stronger competition), active = hit call of the paper (q ≤ 0.05, log2 ratio ≤ -1)
Conditions in all cases: compound concentration: 200 uM; treatment time: 3 h
USP42 = target: T1, USP42 (UniProt Q9H9J4)
T1 sequence (whole entry): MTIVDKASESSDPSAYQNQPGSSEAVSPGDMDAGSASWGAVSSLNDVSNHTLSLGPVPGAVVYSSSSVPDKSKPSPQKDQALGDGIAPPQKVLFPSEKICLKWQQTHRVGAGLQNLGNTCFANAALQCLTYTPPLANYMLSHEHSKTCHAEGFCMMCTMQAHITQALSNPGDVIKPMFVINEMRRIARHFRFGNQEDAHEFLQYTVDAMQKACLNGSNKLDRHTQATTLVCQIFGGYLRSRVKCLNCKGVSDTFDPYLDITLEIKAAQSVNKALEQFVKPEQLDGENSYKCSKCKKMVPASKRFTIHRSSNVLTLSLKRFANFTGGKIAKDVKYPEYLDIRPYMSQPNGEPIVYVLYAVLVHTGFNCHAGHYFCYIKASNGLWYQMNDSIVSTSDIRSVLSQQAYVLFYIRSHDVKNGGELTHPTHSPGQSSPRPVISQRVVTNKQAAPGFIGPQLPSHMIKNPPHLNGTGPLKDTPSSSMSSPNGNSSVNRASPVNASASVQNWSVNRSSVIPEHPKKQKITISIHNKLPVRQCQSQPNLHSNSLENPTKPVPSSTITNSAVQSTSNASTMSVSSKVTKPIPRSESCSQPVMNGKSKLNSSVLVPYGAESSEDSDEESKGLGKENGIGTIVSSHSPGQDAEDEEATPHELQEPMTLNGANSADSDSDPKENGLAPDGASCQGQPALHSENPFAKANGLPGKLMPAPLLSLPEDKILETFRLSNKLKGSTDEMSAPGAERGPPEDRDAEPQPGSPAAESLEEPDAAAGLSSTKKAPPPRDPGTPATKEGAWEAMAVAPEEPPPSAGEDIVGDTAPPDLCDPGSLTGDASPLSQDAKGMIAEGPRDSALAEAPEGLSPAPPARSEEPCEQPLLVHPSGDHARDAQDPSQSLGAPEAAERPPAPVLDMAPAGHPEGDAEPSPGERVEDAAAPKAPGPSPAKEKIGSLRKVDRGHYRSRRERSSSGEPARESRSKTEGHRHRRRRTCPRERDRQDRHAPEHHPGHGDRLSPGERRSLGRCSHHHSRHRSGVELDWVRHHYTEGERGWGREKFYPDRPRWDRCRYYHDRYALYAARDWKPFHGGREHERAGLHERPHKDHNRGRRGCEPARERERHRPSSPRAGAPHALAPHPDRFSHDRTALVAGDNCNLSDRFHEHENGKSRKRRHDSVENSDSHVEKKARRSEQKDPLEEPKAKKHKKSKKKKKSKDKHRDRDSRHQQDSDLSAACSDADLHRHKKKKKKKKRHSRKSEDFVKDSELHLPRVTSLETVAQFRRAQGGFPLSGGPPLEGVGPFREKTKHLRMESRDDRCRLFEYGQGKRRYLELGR
In short: (§1)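 Average log2 ratios of fragment over vehicle were obtained by unpaired t-test from global-median-normalised Spectronaut label-free quantities. Proteins with ≥2 unique peptides were included. HEK293T lysate (495 µg per sample) was treated in triplicate with fragment at 200 µM or vehicle for 3 h, then with Biotin-Ahx-Ub-VS at 0.5 µM final for 1 h, and labelled DUBs were NeutrAvidin-enriched and run by diaPASEF LC-MS/MS.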

USP46 = USP46 (UniProt P62068)
In short: as §1

USP47 = target: T2, USP47 (UniProt Q96K76)
T2 sequence (whole entry): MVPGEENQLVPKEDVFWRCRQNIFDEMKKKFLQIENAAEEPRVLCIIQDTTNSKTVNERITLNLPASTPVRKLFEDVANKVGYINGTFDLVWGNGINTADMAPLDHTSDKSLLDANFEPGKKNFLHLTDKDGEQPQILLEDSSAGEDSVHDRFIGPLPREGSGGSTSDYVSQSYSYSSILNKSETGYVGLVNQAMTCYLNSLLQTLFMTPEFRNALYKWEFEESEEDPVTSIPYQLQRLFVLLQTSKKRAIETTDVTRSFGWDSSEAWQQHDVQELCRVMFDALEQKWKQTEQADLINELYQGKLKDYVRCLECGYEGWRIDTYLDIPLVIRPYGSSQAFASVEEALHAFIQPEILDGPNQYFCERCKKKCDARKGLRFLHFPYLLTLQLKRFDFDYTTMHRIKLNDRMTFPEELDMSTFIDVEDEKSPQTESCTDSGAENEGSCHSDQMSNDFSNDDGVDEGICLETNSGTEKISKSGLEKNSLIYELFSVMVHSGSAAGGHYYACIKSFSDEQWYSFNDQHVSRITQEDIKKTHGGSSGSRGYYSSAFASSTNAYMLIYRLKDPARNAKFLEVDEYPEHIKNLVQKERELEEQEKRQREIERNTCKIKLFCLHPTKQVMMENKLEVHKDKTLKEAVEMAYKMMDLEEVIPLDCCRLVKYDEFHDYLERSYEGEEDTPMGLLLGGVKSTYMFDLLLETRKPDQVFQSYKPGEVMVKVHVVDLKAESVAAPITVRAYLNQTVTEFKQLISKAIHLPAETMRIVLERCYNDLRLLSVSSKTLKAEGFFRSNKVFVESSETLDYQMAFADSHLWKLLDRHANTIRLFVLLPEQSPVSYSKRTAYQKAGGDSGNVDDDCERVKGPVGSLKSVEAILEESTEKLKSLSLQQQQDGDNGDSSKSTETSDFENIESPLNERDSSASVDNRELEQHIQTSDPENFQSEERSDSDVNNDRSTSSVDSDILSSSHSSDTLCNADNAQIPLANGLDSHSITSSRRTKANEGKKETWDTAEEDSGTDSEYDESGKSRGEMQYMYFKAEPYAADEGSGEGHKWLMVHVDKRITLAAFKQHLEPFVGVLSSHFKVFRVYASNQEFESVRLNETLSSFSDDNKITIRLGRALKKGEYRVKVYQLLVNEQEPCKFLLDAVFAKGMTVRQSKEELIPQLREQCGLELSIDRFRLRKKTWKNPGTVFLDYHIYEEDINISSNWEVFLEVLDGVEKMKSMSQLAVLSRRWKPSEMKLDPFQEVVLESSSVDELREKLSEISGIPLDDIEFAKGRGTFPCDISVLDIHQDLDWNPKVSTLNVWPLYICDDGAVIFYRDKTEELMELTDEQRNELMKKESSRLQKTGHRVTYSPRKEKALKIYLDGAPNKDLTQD
In short: as §1

USP48 = target: T3, USP48 (UniProt Q86UV5)
T3 sequence (whole entry): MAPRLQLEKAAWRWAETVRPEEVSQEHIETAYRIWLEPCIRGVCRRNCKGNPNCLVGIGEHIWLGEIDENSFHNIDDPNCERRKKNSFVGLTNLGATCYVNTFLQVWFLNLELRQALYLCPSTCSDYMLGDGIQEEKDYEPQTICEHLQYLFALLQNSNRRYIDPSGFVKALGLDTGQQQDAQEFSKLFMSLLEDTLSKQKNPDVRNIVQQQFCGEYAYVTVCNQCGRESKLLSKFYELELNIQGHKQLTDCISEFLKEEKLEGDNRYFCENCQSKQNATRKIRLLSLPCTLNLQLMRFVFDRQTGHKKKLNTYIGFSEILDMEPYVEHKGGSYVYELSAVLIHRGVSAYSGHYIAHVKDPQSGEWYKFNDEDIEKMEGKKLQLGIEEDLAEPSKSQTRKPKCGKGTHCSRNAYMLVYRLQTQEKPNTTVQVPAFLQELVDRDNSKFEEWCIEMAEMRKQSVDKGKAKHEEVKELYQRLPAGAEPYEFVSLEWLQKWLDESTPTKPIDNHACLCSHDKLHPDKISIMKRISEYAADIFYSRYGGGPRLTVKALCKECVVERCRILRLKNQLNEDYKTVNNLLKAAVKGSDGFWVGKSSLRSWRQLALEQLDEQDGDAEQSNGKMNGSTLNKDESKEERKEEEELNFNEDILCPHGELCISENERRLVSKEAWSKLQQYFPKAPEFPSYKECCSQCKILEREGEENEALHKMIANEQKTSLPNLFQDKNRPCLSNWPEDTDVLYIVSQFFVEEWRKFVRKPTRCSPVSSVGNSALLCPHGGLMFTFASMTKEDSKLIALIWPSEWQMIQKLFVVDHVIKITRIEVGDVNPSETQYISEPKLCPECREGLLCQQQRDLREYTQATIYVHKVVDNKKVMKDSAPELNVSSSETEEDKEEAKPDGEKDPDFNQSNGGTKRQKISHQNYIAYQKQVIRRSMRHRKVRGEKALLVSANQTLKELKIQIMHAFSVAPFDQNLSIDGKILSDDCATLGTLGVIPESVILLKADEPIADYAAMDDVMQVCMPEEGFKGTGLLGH
In short: as §1

USP5 = target: T4, USP5 (UniProt P45974)
T4 sequence (whole entry): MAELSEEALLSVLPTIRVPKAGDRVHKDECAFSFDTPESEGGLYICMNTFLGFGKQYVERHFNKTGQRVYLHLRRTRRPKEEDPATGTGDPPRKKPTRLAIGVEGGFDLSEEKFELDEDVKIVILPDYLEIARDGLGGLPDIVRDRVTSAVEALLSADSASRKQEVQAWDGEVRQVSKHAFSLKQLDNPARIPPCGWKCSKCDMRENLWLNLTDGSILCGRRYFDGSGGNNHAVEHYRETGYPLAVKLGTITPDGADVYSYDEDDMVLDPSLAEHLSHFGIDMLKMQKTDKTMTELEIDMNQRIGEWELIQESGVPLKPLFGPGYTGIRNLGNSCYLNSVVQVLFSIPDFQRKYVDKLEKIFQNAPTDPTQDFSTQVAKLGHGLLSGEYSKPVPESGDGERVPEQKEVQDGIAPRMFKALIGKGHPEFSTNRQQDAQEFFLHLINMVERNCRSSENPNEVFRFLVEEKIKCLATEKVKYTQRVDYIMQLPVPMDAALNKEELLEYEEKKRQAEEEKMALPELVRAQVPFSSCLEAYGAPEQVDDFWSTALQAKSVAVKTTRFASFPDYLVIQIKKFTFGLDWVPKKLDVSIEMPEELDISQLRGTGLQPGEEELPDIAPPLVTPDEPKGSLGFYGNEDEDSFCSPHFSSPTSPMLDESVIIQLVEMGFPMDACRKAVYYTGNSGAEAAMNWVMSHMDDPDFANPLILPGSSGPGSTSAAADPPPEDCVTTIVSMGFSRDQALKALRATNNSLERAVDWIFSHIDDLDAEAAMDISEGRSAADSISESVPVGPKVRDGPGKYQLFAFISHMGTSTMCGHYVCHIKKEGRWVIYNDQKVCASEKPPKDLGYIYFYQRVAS
In short: as §1

USP54 = USP54 (UniProt Q70EL1)
In short: as §1

USP7 = USP7 (UniProt Q93009)
In short: as §1

USP8 = target: T5, USP8 (UniProt P40818)
T5 sequence (whole entry): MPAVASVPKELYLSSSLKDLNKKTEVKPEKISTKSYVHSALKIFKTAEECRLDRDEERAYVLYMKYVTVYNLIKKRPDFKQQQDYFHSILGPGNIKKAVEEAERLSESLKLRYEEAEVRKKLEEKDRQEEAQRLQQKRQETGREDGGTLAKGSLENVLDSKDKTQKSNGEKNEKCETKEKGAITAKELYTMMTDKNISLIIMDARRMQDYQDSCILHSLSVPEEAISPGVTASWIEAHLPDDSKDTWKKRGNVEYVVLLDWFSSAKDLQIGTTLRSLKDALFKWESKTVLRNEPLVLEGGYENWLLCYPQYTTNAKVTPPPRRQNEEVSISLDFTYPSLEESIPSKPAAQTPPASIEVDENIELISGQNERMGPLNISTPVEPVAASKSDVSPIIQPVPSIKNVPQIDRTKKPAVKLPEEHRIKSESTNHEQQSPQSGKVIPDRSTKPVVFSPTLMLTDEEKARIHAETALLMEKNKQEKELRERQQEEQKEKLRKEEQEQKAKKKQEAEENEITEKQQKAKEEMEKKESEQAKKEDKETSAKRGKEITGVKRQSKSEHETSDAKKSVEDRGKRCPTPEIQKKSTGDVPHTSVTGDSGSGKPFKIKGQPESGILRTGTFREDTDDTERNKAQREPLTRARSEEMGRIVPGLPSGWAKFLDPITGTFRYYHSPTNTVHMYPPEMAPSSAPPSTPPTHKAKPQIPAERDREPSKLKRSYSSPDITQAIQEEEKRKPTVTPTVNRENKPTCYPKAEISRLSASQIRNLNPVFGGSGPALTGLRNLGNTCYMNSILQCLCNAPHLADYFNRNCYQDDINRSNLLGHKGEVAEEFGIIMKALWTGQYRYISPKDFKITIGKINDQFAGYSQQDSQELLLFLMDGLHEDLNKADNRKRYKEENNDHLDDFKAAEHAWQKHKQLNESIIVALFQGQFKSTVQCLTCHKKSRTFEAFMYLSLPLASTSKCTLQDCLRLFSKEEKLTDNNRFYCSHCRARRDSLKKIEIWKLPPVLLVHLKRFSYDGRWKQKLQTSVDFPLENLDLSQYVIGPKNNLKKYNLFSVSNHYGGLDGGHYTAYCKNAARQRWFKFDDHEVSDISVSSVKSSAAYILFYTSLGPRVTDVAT
In short: as §1

USP9X = USP9X (UniProt Q93008)
In short: as §1

UniProt O00487 = target: UniProt O00487
In short: as §1

Measured: log2 ratio of Biotin-Ahx-Ub-VS probe labelling

Sequence of UniProt O00487 (O00487 whole entry): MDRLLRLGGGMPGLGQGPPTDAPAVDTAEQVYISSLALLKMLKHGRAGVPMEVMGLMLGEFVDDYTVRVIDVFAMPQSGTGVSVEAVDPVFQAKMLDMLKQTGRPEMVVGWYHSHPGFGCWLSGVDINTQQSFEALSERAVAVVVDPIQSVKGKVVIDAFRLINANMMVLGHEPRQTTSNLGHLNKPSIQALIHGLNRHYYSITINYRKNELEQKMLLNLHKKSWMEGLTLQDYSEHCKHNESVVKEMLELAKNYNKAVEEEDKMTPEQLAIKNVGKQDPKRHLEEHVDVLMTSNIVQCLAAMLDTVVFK
Sequence of USP9X (Q93008 whole entry): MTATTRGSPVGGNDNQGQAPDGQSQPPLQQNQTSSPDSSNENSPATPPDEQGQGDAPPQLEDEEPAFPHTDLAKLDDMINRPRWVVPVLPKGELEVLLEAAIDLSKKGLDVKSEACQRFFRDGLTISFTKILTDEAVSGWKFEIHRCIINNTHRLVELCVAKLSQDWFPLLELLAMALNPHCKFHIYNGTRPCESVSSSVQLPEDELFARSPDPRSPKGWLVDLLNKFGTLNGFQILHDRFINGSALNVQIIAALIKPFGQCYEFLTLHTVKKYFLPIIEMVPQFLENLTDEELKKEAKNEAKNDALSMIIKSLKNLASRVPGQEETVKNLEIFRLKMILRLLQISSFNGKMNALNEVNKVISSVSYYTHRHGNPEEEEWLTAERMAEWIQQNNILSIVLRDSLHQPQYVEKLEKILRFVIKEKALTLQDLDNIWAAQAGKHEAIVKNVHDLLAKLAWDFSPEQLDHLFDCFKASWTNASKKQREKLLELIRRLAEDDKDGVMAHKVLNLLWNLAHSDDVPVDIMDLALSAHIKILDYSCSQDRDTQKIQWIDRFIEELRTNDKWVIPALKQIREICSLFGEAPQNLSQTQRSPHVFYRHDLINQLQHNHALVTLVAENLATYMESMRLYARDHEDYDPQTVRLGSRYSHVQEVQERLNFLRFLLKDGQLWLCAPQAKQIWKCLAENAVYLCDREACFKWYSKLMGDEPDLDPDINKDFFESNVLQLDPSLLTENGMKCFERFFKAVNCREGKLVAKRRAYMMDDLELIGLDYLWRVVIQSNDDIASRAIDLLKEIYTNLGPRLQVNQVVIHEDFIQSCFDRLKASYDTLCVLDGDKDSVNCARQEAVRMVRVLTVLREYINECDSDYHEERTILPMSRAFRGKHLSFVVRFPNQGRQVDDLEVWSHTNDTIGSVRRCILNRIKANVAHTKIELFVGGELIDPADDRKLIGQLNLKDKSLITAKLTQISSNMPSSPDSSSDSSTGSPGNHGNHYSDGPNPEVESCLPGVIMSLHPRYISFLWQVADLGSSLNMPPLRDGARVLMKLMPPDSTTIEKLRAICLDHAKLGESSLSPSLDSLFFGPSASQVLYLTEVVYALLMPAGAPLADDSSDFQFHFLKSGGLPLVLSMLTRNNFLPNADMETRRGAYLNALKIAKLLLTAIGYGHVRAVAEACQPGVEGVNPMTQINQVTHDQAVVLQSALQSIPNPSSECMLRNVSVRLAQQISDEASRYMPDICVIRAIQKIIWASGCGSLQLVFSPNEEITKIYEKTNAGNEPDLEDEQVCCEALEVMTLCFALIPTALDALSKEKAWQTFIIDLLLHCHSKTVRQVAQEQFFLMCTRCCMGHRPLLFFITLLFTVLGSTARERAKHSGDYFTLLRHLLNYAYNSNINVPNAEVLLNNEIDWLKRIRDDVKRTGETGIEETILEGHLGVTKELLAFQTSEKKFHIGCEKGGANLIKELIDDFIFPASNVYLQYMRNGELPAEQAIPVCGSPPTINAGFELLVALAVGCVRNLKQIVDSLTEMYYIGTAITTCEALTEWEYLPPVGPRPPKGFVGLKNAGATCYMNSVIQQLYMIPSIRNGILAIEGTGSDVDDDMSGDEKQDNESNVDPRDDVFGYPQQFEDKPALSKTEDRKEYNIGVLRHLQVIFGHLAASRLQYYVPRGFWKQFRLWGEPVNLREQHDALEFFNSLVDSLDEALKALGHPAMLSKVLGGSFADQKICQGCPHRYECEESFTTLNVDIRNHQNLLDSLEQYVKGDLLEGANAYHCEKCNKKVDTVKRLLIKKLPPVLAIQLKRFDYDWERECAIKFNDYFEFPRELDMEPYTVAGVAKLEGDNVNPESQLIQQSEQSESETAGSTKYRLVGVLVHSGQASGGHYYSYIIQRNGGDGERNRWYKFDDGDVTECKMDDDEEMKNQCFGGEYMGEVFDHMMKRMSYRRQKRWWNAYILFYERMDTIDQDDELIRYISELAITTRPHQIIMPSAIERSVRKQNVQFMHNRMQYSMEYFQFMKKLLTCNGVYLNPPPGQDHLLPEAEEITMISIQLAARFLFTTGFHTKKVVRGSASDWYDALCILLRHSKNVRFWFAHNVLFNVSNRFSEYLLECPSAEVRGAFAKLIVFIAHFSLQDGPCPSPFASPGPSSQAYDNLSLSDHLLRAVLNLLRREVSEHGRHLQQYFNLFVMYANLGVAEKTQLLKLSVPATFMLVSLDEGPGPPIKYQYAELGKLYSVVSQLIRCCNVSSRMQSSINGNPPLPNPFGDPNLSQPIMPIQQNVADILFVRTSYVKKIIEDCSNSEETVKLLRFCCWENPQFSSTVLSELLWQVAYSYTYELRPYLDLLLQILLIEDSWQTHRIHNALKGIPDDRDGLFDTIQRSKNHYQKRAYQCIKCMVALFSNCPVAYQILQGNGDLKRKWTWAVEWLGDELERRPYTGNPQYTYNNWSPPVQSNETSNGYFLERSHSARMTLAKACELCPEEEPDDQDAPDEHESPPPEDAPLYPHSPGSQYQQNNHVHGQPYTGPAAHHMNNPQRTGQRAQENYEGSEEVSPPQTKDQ
Sequence of USP7 (Q93009 whole entry, looked up): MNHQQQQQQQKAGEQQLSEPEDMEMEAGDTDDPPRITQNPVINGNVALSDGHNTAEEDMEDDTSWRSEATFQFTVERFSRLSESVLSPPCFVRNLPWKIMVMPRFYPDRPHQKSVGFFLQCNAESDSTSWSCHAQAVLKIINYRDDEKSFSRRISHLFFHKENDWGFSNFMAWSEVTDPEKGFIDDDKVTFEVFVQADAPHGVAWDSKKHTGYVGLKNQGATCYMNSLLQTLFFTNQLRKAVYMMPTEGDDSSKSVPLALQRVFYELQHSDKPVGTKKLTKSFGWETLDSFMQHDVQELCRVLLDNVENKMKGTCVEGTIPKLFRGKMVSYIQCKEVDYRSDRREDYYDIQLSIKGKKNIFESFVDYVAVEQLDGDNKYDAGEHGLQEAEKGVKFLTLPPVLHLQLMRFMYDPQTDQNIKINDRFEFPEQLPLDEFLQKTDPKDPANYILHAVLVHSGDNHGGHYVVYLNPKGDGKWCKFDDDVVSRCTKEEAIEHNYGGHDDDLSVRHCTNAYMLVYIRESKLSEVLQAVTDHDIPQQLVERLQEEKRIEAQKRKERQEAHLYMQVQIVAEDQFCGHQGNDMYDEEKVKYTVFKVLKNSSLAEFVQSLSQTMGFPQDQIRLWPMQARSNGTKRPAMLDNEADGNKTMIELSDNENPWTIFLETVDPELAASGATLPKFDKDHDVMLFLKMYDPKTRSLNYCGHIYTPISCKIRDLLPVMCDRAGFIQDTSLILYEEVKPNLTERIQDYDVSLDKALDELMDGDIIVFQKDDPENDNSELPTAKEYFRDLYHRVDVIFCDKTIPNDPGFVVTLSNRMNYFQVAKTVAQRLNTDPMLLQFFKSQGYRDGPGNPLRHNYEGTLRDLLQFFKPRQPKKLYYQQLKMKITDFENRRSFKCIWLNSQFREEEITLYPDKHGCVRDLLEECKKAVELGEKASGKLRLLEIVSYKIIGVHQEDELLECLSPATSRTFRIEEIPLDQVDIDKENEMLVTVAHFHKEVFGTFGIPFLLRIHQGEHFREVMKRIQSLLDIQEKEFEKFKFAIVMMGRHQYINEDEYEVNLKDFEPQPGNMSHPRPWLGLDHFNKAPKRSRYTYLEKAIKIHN
Sequence of USP46 (P62068 whole entry): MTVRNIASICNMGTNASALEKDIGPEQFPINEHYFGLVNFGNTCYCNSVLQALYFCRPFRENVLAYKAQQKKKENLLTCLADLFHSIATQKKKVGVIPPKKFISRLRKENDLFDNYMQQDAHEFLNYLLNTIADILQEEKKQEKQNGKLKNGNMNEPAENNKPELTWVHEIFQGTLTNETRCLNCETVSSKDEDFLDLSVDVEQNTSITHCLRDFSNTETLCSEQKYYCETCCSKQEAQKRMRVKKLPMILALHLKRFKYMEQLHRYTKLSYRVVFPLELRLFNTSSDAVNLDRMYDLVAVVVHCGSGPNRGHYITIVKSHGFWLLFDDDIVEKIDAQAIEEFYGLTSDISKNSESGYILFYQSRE

Cl.Cn1c(CNC(=O)CCl)nc2cccnc21
inactive: USP42 -0.141 | USP46 -0.0593 | USP47 -0.0713 | USP48 -0.0748 | USP5 -0.0112 | USP54 0.0986 | USP7 -0.133 | USP8 -0.0336 | USP9X -0.29 | UniProt O00487 -0.167
